# PubChem BioAssay (NCI)
# The panel holds about 83,000 compounds, 20% with a hit somewhere; the sample as a whole holds those more often.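 Cell lines were cultured in 96-well plates, exposed to a single compound concentration, and assessed for percent growth 48 hours later.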 A number with no mark means an inactive call. Calls of active or inactive are those of the source.
# Tested on: UACC-62 melanoma
# Experiment: NCI-60 one-dose screen, 48 h (100 = growth as untreated, 0 = no growth, -100 = all killed)
# Conditions: 10 µM
# Procedure: Growth inhibition of the UACC-62 human tumor cell line is measured as a screen for anti-cancer activity. Cells are grown in 96 well plates and exposed to the test compound for 48 hours. Compounds are tested at a single concentration, which is 10^-5 M for most compounds. The reported endpoint is percent growth (GI% or GIPRCNT), where numbers from 0 - 100% represent growth inhibition, and numbers from -100% - 0 represent cell death. For example, a value of 40 represents 60% growth inhibition. A value of 0 means no net growth occurred over the course of the experiment. A value of -40 indicates 40% of cells at the beginning of the experiment died by the end of the experiment. A value of -100 means all cells are dead at the end of the experiment.
# NCI-60 Human Tumor Cell Lines Screen was performed using the standard one-dose NCI protocol, which is described in more detail at https://dtp.cancer.gov/discovery_development/nci-60/default.htm.
# Compounds with GIPRCNT values below 10 were considered active. Activity score was based on GIPRCNT using the following formula: […]
# Score is 0 for GIPRCNT values of 100 or above, 50 for GIPRCNT values of 0, and 100 for GIPRCNT values of -100.
row,Compound,growth
1,COc1cccc(C(N)=Nc2ccc(OCCCCCCn3cncn3)cc2)c1,36.4%
2,OCc1[nH]nc2cc(Nc3ncc4ccc(Br)c(OC5CCC(O)CC5)c4n3)ccc12 (stereo not given),-89.2% (active)
3,COC(=O)c1c(C(=O)OC)c2n(c1C)[C@@H]([C@@H](C)[C@H]1CC[C@H]3[C@@H]4CCC5=CC(=O)CC[C@]5(C)[C@H]4CC[C@]13C)SC2,40.6%
4,CN1CCN(c2ccc(Nc3nc(NCCCNC(=O)C4CCCCC4)c4sccc4n3)cc2)CC1,48.5%
5,CCN1CCN(c2ccc(NC(=O)Nc3ccc(-c4cc(C(=O)NC(C)C)c5ncccc5n4)cc3)cc2C(F)(F)F)CC1,-93.3% (active)
6,S=c1nc(-c2ccccc2)cc(-c2cc3ccccc3nc2Cl)[nH]1,43.8%
7,Brc1ccc(/C=N/Nc2ncnc3sc4c(c23)CCN(Cc2ccccc2)C4)cc1,90.3%
8,O=C(c1ccc([N+](=O)[O-])c([N+](=O)[O-])c1O)n1[nH]c(=O)c2ccccc2c1=O,60.3%
9,CCCSc1nc(NC2CC2)c(C#N)c(-c2ccc(OC)cc2)n1,83.7%
10,O=C(Nc1cccc(C(F)(F)F)c1)c1cncc(C#Cc2cnc3ccc(N4CCOCC4)nn23)c1,-22.1% (active)
11,CCCn1c(=O)c2[nH]c(-c3ccc(OCc4nc5ccc(F)cc5[nH]4)cc3)nc2n(CCC)c1=O,3.86% (active)
12,Cc1ccc(-c2cc(C(=O)N=Nc3c(O)[nH]c4ccc(Br)cc34)c3ccccc3n2)cc1,60.6%
13,Nc1cc(-c2cccc(C(=O)NCc3ccc4c(c3)OCO4)c2)ccn1,93.4%
14,CN1CCCN(Cc2ccc(C(=O)Nc3cccc(Nc4ccc5c(O)cccc5n4)c3)cc2C(F)(F)F)CC1,-94.8% (active)
15,N#Cc1ccc(-c2nn(-c3ccc(C(=O)O)cc3)cc2CNc2cc(Cl)cc(C(F)(F)F)c2)cc1,-48.8% (active)
16,CN1CCN(c2ccc(Nc3nc(N4CCN(S(=O)(=O)c5ccc(Cl)cc5)CC4)c4sccc4n3)cc2)CC1,-90.3% (active)
17,CCOc1ccc(Nc2nc3ccccc3nc2Nc2ccc(OCC)cc2)cc1,73.3%
18,CC1=C2C(=C[C@@](C)(CO)[C@@H]2O)/C(=N\N)[C@](C)(O)C12CC2,-81.7% (active)
19,O=C(CN1CCN(c2ncnc3c2cnn3-c2ccccc2)CC1)Nc1nncs1,17.4%
20,O=C(Nc1ccc(Cl)c(C(F)(F)F)c1)c1cncc(C#Cc2cnc3ccc(N4CCOCC4)nn23)c1,-10.3% (active)

row,Compound,growth
1,CN(C(=O)c1ccc(C(F)(F)F)cc1C(F)(F)F)c1sc2c(c1C#N)CCC(=O)C2,55.7%
2,C=C1CCC2C3(C)COC(c4c(F)cccc4F)OC3CCC2(C)C1C/C=C1/C(=O)OCC1O (stereo not given),-4.04% (active)
3,CO[C@H]1CSS[C@@H]1Cn1nc(-c2ccc(Oc3ccccc3)cc2)c2c(N)ncnc21,-69.5% (active)
4,COC[C@@H](CC(C)C)N=C1N/C(=C\c2ccc3ncsc3c2)C(=O)N1C,-64.9% (active)
5,COc1ccc2cc([C@H](C)C(=O)NCc3ccccc3)ccc2c1,22.1%
6,O=C1NC(=NC23CC4CC(CC(C4)C2)C3)N/C1=C\c1ccc2ncoc2c1,-71.4% (active)
7,Cc1noc2c(Cc3ccc([N+](=O)[O-])cc3)nn(CC(=O)N/N=C/c3ccc(Cl)cc3)c(=O)c12,65.3%
8,COC1=C[C@]23CCC(=O)N2CCc2cc4c(cc2[C@@H]3[C@@H]1OC(=O)CCCC(C)C)OCO4,61%
9,CCCn1c(O)c(N=Nc2nc(-c3cc4ccccc4oc3=O)cs2)c2cc(Br)ccc21,94.4%
10,O=c1oc2ccc(-c3ccc(F)cc3F)cc2c(=O)n1-c1ccc(F)cc1,-50.2% (active)
11,O=C(CNc1nc(-c2ccccc2)cs1)Nc1ccc([N+](=O)[O-])cc1,9.93% (active)
12,O=c1cc(-c2ccccc2)oc2cc(OCCCNCc3ccccc3)cc(O)c12,-55.7% (active)
13,O=c1[nH]n(C(=S)N/N=C/c2ccc(F)cc2)c(=O)c2ccccc12,44.7%
14,COc1ccc(-c2cc(C(=O)N=Nc3c(O)[nH]c4ccc(Br)cc34)c3ccccc3n2)cc1,32.6%
15,O=C(NCCCCC(c1ccc(F)cc1)c1ccc(F)cc1)NCCCc1cccnc1,41.6%
16,O=C(Nc1ccc(OCc2ccccc2)cc1)Nc1ccc(Cl)c(C(F)(F)F)c1,14.1%
17,CCOC(=O)CNC(=O)CN(Cc1ccccc1)C(=O)[C@@]1(C)CCC[C@]2(C)[C@H]3C[C@H]4C(C(C)C)=C[C@]3(CC[C@H]21)[C@@H]1C(=O)OC(=O)[C@@H]14,64.4%
18,COc1ccc2nc(Nc3cccc(NC(=O)c4ccc(CN5CCN(C)CC5)c(C(F)(F)F)c4)c3)ccc2c1,-93% (active)
19,CN1CCN(c2ccc(C(=O)/C=C/c3cc(C(F)(F)F)ccc3Cl)cc2)CC1,-79.9% (active)
20,O=C(CNc1nc(-c2ccccc2)cs1)Nc1ccccc1,-90.1% (active)
